Test results taken from the supplement of paper PMC11732987, “Enantioselective OTUD7B fragment discovery through chemoproteomics screening and high-throughput optimisation” (Communications Chemistry, 2025).

Assays:
Test in all cases: log2 ratio of Biotin-Ahx-Ub-VS probe labelling (fragment/DMSO); higher = less target engagement (more negative = stronger competition), active = hit call of the paper (q ≤ 0.05, log2 ratio ≤ -1)
Conditions in all cases: compound concentration: 200 uM; treatment time: 3 h
USP19 = target: T1, USP19 (UniProt O94966)
T1 sequence (whole entry): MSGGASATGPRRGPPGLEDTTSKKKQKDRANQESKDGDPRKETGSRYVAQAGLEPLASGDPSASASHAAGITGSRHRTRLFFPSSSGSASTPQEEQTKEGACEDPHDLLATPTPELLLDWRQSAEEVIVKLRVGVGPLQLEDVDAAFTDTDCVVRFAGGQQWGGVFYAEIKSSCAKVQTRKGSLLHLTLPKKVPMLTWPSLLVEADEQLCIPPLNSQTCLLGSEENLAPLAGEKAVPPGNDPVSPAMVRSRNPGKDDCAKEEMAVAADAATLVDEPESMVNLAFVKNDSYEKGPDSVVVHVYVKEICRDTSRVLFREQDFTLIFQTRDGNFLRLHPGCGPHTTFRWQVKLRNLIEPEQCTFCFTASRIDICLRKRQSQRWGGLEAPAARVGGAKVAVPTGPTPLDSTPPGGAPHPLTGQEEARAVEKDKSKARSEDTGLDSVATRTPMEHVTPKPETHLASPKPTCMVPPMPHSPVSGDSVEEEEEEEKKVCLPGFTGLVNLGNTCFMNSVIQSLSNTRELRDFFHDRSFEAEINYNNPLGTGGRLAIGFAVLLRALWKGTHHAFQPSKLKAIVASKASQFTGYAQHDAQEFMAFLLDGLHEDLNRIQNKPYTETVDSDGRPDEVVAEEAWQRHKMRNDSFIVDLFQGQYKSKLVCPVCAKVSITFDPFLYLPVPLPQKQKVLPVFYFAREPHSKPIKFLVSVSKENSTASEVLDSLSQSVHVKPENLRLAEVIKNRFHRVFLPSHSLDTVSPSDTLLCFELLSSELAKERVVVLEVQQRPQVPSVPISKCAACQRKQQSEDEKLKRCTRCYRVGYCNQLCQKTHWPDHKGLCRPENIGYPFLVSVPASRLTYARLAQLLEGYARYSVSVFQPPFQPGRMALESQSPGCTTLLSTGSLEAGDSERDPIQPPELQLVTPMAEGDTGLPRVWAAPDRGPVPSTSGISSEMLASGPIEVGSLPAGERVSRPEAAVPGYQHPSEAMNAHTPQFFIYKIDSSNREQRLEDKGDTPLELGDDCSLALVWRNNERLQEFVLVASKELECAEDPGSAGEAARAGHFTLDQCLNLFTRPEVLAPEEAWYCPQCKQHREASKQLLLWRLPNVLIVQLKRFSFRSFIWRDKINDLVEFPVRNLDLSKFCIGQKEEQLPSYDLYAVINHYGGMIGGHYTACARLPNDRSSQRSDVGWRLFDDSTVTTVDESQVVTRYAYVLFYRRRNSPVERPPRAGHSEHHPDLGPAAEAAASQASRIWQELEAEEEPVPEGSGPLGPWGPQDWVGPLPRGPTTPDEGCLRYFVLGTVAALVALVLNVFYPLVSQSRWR
Outline: (§1)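 HEK293T lysate, 495 µg per sample in Tris/CHAPS/IGEPAL buffer with protease inhibitors, was treated in triplicate with fragment at 200 µM or vehicle for 3 h and then with Biotin-Ahx-Ub-VS at 0.5 µM final for 1 h. Labelled DUBs were NeutrAvidin-enriched, digested with LysC and trypsin, and run by diaPASEF LC-MS/MS. Spectronaut label-free quantities were global-median-normalised, and values are average log2 fragment/vehicle ratios by unpaired t-test on proteins with ≥2 unique peptides.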

USP22 = target: T2, USP22 (UniProt Q9UPT9)
T2 sequence (whole entry): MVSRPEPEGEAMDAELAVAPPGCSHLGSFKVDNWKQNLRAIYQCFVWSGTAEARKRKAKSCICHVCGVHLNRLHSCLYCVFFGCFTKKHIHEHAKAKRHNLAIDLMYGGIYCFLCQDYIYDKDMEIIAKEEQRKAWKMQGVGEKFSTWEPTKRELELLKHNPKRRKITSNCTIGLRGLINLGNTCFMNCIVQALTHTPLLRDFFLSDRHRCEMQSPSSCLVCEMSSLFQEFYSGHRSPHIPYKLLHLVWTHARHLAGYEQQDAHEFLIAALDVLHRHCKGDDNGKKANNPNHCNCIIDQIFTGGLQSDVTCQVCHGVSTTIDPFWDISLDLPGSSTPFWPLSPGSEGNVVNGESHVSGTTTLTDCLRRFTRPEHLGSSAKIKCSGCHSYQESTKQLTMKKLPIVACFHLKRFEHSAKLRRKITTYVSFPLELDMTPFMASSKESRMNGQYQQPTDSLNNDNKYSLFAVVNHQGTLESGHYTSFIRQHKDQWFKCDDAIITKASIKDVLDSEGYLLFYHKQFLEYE
Outline: as §1

USP24 = USP24 (UniProt Q9UPU5)
Outline: as §1

USP25 = target: T3, USP25 (UniProt Q9UHP3)
T3 sequence (whole entry): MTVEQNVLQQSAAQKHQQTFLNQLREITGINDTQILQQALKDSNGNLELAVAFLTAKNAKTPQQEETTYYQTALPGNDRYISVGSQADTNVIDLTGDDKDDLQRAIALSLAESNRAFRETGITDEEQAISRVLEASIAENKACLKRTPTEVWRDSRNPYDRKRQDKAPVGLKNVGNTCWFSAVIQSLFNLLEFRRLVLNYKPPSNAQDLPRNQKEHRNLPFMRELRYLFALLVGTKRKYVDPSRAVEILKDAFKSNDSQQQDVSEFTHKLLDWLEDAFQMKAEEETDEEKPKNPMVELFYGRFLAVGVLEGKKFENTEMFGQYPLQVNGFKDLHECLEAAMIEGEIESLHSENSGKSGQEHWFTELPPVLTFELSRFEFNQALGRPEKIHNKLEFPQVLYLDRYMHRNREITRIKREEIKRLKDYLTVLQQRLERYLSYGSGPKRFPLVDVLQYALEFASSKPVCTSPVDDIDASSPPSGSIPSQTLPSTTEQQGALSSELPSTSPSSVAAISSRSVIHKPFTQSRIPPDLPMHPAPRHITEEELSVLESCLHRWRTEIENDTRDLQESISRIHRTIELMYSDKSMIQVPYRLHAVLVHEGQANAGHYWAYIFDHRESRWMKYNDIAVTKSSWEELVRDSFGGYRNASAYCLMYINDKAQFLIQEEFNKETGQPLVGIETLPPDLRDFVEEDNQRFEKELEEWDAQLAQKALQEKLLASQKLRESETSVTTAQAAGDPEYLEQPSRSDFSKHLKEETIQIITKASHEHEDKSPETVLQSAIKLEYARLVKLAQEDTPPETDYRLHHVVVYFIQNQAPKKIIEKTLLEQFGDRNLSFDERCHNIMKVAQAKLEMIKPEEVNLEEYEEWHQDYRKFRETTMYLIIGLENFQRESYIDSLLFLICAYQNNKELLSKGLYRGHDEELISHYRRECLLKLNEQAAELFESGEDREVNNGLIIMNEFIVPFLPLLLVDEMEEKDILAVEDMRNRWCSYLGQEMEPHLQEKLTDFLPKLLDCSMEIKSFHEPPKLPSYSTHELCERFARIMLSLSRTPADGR
Outline: as §1

USP28 = target: T4, USP28 (UniProt Q96RU2)
T4 sequence (whole entry): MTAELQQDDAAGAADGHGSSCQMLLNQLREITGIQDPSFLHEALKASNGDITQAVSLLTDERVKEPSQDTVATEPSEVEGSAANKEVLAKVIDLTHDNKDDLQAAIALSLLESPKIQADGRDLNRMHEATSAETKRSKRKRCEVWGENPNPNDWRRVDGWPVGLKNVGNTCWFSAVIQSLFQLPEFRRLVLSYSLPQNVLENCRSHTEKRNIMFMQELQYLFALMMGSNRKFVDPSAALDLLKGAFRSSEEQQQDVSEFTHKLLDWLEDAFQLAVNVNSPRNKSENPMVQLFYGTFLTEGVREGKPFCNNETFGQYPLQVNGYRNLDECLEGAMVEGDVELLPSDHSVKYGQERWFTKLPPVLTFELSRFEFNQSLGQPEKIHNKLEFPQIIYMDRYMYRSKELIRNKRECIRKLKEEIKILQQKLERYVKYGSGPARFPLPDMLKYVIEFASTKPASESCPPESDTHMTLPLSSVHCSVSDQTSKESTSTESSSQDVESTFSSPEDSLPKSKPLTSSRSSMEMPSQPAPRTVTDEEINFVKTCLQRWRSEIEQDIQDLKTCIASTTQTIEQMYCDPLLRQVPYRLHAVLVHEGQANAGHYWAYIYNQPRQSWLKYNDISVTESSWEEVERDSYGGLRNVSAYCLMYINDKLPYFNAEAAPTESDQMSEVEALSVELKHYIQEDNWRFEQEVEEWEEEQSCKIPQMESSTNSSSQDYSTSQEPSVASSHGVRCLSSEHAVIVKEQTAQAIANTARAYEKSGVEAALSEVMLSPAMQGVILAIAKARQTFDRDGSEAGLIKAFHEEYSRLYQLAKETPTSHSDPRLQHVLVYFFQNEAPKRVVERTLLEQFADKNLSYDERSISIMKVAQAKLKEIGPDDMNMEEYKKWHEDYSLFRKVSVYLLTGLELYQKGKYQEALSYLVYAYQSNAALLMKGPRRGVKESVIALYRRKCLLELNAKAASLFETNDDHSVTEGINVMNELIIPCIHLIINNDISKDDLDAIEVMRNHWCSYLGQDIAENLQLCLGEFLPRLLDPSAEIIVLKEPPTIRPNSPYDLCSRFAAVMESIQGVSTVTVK
Outline: as §1

Measured: log2 ratio of Biotin-Ahx-Ub-VS probe labelling

USP24, sequence (Q9UPU5 whole entry): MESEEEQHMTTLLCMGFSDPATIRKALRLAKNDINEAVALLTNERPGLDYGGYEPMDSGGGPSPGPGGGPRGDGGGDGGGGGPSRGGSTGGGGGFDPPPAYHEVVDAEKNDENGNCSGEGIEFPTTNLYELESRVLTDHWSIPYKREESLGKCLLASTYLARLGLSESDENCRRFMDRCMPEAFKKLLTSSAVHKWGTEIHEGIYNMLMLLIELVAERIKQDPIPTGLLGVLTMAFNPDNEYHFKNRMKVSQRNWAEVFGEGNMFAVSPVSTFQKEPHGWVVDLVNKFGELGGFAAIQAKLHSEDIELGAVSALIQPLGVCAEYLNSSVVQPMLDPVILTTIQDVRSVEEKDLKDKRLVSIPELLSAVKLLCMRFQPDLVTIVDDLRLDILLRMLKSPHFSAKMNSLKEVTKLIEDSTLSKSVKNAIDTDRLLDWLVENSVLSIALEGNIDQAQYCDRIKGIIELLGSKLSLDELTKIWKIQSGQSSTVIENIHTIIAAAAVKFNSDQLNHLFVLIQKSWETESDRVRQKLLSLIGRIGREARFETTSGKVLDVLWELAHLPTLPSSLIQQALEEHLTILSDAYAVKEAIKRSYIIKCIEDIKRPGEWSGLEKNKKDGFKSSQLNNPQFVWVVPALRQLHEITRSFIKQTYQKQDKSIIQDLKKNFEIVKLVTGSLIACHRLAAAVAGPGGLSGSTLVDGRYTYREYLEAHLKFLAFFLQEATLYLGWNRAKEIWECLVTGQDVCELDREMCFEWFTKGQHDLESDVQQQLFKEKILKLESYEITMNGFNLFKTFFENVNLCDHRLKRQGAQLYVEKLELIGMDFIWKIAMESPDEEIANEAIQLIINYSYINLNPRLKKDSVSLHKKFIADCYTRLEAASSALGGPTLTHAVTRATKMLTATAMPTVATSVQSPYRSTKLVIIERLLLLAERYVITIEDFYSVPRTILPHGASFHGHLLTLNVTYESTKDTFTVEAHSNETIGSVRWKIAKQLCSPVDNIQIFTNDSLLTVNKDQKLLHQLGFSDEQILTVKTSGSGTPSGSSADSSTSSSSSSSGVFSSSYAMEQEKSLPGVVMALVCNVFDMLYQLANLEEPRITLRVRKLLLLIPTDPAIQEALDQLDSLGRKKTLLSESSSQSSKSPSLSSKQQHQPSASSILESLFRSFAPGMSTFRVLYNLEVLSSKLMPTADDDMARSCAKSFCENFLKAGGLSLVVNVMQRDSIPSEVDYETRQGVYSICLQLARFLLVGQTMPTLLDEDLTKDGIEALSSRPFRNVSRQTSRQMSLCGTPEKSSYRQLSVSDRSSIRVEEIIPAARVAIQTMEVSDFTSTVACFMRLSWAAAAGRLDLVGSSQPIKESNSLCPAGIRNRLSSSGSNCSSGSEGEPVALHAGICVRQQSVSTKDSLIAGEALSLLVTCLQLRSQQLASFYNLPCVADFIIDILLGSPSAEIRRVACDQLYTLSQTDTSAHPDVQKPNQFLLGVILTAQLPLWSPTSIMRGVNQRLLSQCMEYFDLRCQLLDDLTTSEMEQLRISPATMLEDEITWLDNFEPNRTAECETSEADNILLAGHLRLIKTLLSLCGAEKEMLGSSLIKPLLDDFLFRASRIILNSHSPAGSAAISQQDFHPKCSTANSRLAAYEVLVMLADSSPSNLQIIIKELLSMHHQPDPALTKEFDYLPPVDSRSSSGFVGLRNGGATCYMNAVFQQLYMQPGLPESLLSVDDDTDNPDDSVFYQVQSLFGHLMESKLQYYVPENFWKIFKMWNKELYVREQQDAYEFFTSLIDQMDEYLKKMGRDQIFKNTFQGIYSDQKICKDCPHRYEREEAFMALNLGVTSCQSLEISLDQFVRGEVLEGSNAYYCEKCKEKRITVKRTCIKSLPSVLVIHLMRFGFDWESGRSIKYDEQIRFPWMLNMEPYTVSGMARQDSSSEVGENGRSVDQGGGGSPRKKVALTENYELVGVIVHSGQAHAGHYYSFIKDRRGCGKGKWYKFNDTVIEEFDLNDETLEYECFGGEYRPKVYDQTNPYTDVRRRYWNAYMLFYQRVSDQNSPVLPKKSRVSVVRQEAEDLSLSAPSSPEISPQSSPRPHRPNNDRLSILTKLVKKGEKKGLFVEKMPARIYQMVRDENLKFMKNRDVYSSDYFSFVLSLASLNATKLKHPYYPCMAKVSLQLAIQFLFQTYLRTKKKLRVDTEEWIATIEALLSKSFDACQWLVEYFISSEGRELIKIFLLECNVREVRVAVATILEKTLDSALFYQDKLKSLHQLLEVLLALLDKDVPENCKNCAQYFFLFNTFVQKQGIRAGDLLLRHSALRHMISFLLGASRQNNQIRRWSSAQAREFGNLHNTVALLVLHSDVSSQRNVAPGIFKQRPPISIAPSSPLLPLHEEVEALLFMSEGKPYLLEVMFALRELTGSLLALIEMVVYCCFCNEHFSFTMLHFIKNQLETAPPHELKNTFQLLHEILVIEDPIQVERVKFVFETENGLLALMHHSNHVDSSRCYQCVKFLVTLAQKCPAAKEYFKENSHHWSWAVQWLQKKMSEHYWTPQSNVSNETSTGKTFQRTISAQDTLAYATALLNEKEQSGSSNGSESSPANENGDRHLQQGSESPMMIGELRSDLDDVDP

Cc1cc(C2CCCN2C(=O)CCl)nn1C.Cl (stereo not given)
inactive: USP19 -0.282 | USP22 -0.312 | USP24 -0.202 | USP25 -0.257 | USP28 -0.271
